Screens (PubChem)
IL-1B inflam inh – inflammasome signaling inhibition, IL-1 beta readout; actives 4.7% (n = 360,000); THP-1 LPS/ATP IL-1B secretion, AlphaLISA, 16 h; active compounds read low; activity change, % at 57.5 µM; in the data active = activity change below about -50%; inconclusive = mostly about -30% to -49%
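Secreted IL-1B measured by AlphaLISA bead assay after 16 h compound exposure of THP-1 cells; compounds (final up to 57.5 uM) added 1 h before LPS (250 ng/mL) and ATP (1.25 mM) stimulation; lower signal means less secretion.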
KB-V1 MDR tox – KB-V1 MDR subline cytotoxicity; actives 3.4% (n = 400,000); AID 1347076; Potency, µM (titrated, usually from 46.1 µM), most hits filed as cytotoxic; KB-V1 MDR cells viability, CellTiter-Glo, 72 h; note: potency is the fitted concentration of half-maximal effect; nearly all actives have a fitted effect of over 60% in size
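Compound-treated KB-V1 multidrug-resistant cells, 72 h, 37 degrees C; viability by CellTiter-Glo. Fitted qHTS curves give the values.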
HT1080-NT tox – kills 2HG-producing HT-1080-NT fibrosarcoma cells; HT-1080-NT fibrosarcoma viability, CellTiter-Glo ATP luminescence, 48 h; Potency, µM (series often up to 46.1 µM), for the others: at the top dose activity, negative = less viability, hits mostly cytotoxic; actives 1.6% (n = 360,000);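 note: NT is the 2HG producing partner of a matched IDH1 knockdown line; potency is the fitted concentration of half-maximal effect; 0% = DMSO-treated cells and -100% = media-only wells without cells; nearly all actives have a fitted effect of over 55% in size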
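Viability by CellTiter-Glo luminescence after 48 h compound exposure at 37C of HT-1080-NT cells (750/well, RPMI, 5% FBS). % activity scaled between DMSO wells and medium-only wells, then curve-fitted and categorized by curve class.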
HT1080 IDH1KD tx – HT-1080 IDH1 knockdown cell toxicity (counter line). HT-1080 IDH1 knockdown viability, ATP luminescence, 48 h. Potency, µM (titrated, usually from 46.1 µM), for inactives: at the highest dose activity, negative = toxicity, actives largely listed as cytotoxic. actives 2% (n = 360,000);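 note: potency is the fitted concentration of half-maximal effect; 0% = DMSO wells and -100% = cell-free medium wells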
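IDH1KD HT-1080 cells, 750/well, RPMI + 5% FBS; compound pinned after 2 h settling; 48 h, 37 °C; CellTiter-Glo luminescence; % activity normalised to DMSO and no-cell wells; curves fitted, classed by r2 and efficacy.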
KB-3-1 cytotox – KB-3-1 parental cell cytotoxicity; AID 1347075; KB-3-1 viability, CellTiter-Glo ATP luminescence, 72 h; actives 1.4% (n = 400,000); Potency, µM (doses to about 46.1 µM), hits mostly cytotoxic; note: potency is the fitted concentration of half-maximal effect; nearly all actives have a fitted effect of over 60% in size
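Luminescent ATP read-out (CellTiter-Glo) measures survival of drug-naive KB-3-1 cells after 72 h compound exposure at 37 °C. Titration series was screened from lowest to highest concentration, with DMSO vehicle plates as background controls.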
Numbers without * were called inactive; i = inactive; u = inconclusive; x = no result shown; [ ] = another dose, or the depositor's remark. Hits are enriched below; roughly 8.8% of the tested compounds scored in any of these assays. Unless noted, calls come from the whole dose curve; as a rule, active = well fitted curve in the direction sought with a large enough effect; inconclusive = small, poorly fitted or top-dose-only effect, or another doubt; inactive = no such curve, though single readings can be large; an effect the other way counts as inactive or inconclusive. Unless noted, % is set by controls: 0 for no effect and ±100 for the full control effect.

SMILES	IL-1B inflam inh	KB-V1 MDR tox	HT1080-NT tox	HT1080 IDH1KD tx	KB-3-1 cytotox
CCn1ncc(Br)c1C(=O)Nc1c(C)nn(Cc2c(F)c(F)c(F)c(F)c2F)c1C	i	u	-1%	-24%	i
COC(=O)c1ccc(C(=O)OC)c(NC(=S)N2CCCC(C)C2)c1 (configuration not stated)	-1	18µM*	20%	18%	i
Cc1ccc(S(=O)(=O)NCc2ccncc2)cc1	42	i	-16%	6.5µM*	u
CSc1nc(SCc2ccccc2)[nH]c(=O)n1	-15	i	3%	-3%	i
COc1ccc(Nc2cc(Nc3cc(OC)c(OC)c(OC)c3)ncn2)cc1	-80*	u	-23%	-8%	i
Cc1ccc2c(c1)c(C)c(C)n2CC(O)CN1CCCCC1C (configuration not stated)	x	u	-25%	-20%	i
Cc1ccc(S(=O)(=O)NCCCNS(=O)(=O)c2ccccc2)cc1	17	i	-2%	-1%	i
CCOC(=O)C1CCCN(C(=O)C2(c3ccc(Cl)cc3)CCCC2)CC1 (configuration not stated)	16	i	-27%	-15%	i
O=C(Nc1cccc(Cl)c1)c1cc(N=Nc2ccc([N+](=O)[O-])cc2Cl)ccc1O	23	u	-13%	-17%	21µM*
COC(=O)Nc1nc(-c2ccccc2)c(C(=O)c2ccc(Cl)cc2)s1	10	0.58µM*	u	u	1µM*
CCCCc1cc(=O)oc2c(C)c(OCC(=O)N3C[C@H]4C[C@@H](C3)c3cccc(=O)n3C4)ccc12	-6	i	0%	0%	i
OCCCNc1ncnc2scc(-c3ccc(Cl)cc3)c12	-20	u	-34%	u	i
CCC(C(=O)N1CCN(c2cc(Cl)ccc2C)CC1)n1nc(C)c2sc3ccccc3c2c1=O (configuration not stated)	x	i	x	x	i
O=S(=O)(Nc1nc2ccccc2nc1Nc1ccc2c(c1)OCO2)c1ccc(F)cc1	15	5.8µM*	4%	1%	u
CCOc1cc(C(=O)Nc2ccc3c4c(cccc24)C(=O)N3CC)cc(OCC)c1OCC	-19	9.2µM*	-29%	-25%	i
O=[N+]([O-])c1ccc2c(c1)C(N1CCN(CCO)CC1)Cc1ccc(F)cc1S2 (configuration not stated)	0	i	16µM*	16µM*	i
COC(=O)[C@]12CCCCC=C1N(Cc1ccc(Cl)cc1Cl)C(=O)[C@H](CC(=O)N1CCN(C(=O)C3CC3)CC1)C2	-16	i	u	-29%	i
CCCN(CCC)S(=O)(=O)c1ccc(Cl)c([N+](=O)[O-])c1	-103*	i	u	23µM*	i
CCSc1nsc(NC(=O)Nc2cccc(F)c2)n1	-95*	u	12µM*	6.5µM*	u
O=C(Nc1ccc(Cl)cc1)Nc1ccc2c(c1)N1CCN=C1S2	-66*	u	21µM*	33µM*	i
NC(Cc1ccccc1)c1csc(Nc2ccc(C(=O)c3ccccc3)cc2)n1 (configuration not stated)	-69*	i	u	u	u
O=S(=O)(CC(CN1CCCCC1)N1CCCCC1)c1ccccc1 (configuration not stated)	-97*	i	u	u	i
COn1c(SCc2ccccc2)nc2ccccc2c1=O	-2	i	5%	1%	i
COc1ccccc1-n1nc(-c2ccccc2)c2cnc3cc(C(F)(F)F)ccc3c21	x	i	x	x	i
CCOc1cc(C#N)c(NC(=O)c2ccco2)cc1OCC	21	u	u	u	6.5µM*
SMILES	IL-1B inflam inh	KB-V1 MDR tox	HT1080-NT tox	HT1080 IDH1KD tx	KB-3-1 cytotox
Cc1cccc(C(=O)Oc2csc(=S)n2C(=O)c2cccc(C)c2)c1	6	i	7.3µM*	4.6µM*	i
Cc1[nH]c2ccccc2c1C(=O)/C=C\c1ccccc1Cl	-101*	u	u	u	u
CN(C)c1nc(NNC(=O)c2ccccc2)nc(N(C)C)n1	-7	8.2µM*	13%	0%	i
O=C(CCc1nc2ccccc2c(=O)[nH]1)NNC(=O)c1cccc(Cl)c1	19	u	-10%	-6%	i
COc1cc(/C=C2\SC(=Nc3ccccc3)N(CCc3c[nH]c4ccccc34)C2=O)ccc1OC(C)C(=O)O (configuration not stated)	u	i	-18%	-30%	i
FC(F)(F)c1ccccc1Cc1c(-c2cccc(Cl)c2)nc2c3ccccc3ccn12	16	i	5%	-1%	i
O=C(N/N=C/c1ccccc1[N+](=O)[O-])c1cccs1	1	i	8%	3%	i
COc1cccc(C(=O)NC(C)c2cccc3ccccc23)c1OC (configuration not stated)	-65*	u	-23%	-17%	i
c1nc(SSc2ncnc3nc[nH]c23)c2[nH]cnc2n1	u	2.3µM*	2.3µM*	1.3µM*	5.2µM*
COc1ccc(NC(=O)CCn2nc(-c3ccc(Cl)cc3)c3ccccc3c2=O)cc1	x	i	x	x	i
O=C1CC(c2ccc(Cl)cc2)Oc2ccc(Cl)cc21 (configuration not stated)	-87*	i	u	u	i
COc1cccc(CNc2ccc(S(N)(=O)=O)cc2)c1OCc1ccccc1F	0	21µM*	-8%	-22%	u
COc1cccc(CNCC(=O)NC(=O)NC2CCCC2)c1	-1	i	17%	14%	i
COCCCNC(=O)C[C@@H]1C[C@@]2(C(=O)OC)CC(C)(C)CC=C2N(Cc2cccc3ccccc23)C1=O	5	u	-11%	-14%	i
CCCNc1nc2c(c(=O)n(C)c(=O)n2C)n1Cc1cccc(C)c1	14	9.2µM*	u	-8%	u
COc1ccc(C(=O)c2sc(Nc3cc(Cl)ccc3C)nc2N)cc1OC	x	i	x	x	i
CCn1c(O)c(C=Nc2ccccc2)n(-c2ccccc2)c1=S	-5	u	-15%	u	5.8µM*
CC12CCC=CC1=C(C=O)C1C2CCC2(C)C(O)CCC12 (configuration not stated)	-97*	u	-9%	u	18µM*
COc1ccnc(Oc2ccccc2)c1C(=O)N/C=N/OCc1ccc(F)cc1Cl	u	i	u	16µM*	u
CCN(CC)c1nc(-c2ccccn2)nc(-c2ccccc2)c1C#N	u	16µM*	-26%	-16%	u
C=C1CC(COc2ccc3c(C)c(Cl)c(=O)oc3c2)(c2ccccc2)OC1=O (configuration not stated)	-100*	u	16µM*	6.5µM*	u
CN(Cc1c(F)cccc1Cl)C(=O)c1cccc(S(=O)(=O)N2CCN(Cc3ccccc3)CC2)c1	-27	i	-4%	-2%	i
COc1ccc2nc(SCC(=O)NC3CCCCC3)[nH]c2c1	25	i	-3%	-3%	i
